Assay outcomes from PubChem BioAssay.
SARS PLP yeast: SARS-CoV PLP inhibition in yeast. AID 485353. Potency, µM (highest dose often 32.9 µM), for the others: top-dose activity, positive = growth rescue, usual class: activators. S. cerevisiae expressing SARS-CoV PLpro, growth rescue. actives 0.19% (n = 330,000); calls by dose curve; note: 0% is about no effect; nearly all actives have a fitted effect of over 55% in size
Pf growth 96h: P. falciparum growth inhibition at 96 hours; P. falciparum luciferase reporter growth, 96 h; Potency, µM (series often up to 28.7 µM), inactives show at the highest dose activity change, negative = inhibition, most hits filed as inhibitors; actives 6.9% (n = 320,000); AID 504834; note: % is set by controls: 0 for no effect and ±100 for the full control effect
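P. falciparum expressing integrated firefly luciferase, in erythrocytes at 2% hematocrit, 0.05% parasitemia, incubated with compounds 96 h at 37 C, 5% CO2. Growth inhibition read as loss of luminescence; two-generation exposure targets delayed-death apicoplast inhibitors.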
Pf growth 48h: inhibits P. falciparum growth in the first generation, 48 h. P. falciparum luciferase growth in erythrocytes, 48 h. Potency, µM (highest dose often 28.7 µM), for the others: top-dose activity change, negative = inhibition, actives largely listed as inhibitors. actives 5.9% (n = 310,000); note: % is set by controls: 0 for no effect and ±100 for the full control effect
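Cell-based growth assay: transgenic P. falciparum expressing firefly luciferase, cultured in red cells within RPMI 1640 containing 0.5% w/v Albumax, 24 mM bicarbonate and gentamycin. A drop in luciferase activity indicates inhibition.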
NS1 function inh: blocks influenza NS1 protein function; Potency, µM (series often up to 46.1 µM), for inactives: at the top dose activity, positive = more growth; actives 0.4% (n = 270,000); AID 2326; calls by dose curve; note: actives are rising curves; nearly all actives have a fitted effect of over 50% in size
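A cell-based growth assay was used: compounds that relieve NS1-induced slow growth of budding yeast raise OD600. Assay medium was yeast nitrogen base with ammonium sulphate and -URA supplement, pH 6.0, with 2% galactose.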
AMA1-RON2 inh: inhibitors of Plasmodium falciparum AMA1-RON2 interaction | AlphaScreen AMA1-biotinylated RON2 peptide binding | actives 0.2% (n = 360,000) | Potency, µM (top dose mostly 58.2 µM), for inactives: top-dose activity change, negative = inhibition, most hits filed as inhibitors;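 note: 0% = vehicle wells and -100% = peptide control; nearly all actives have a fitted effect of over 45% in size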
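AMA1 (3D7) with his tag at 25 nM final met compounds first, then biotinylated RON2 peptide at 25 nM; detection used donor plus acceptor beads, 10 µg/mL apiece, read by AlphaScreen after 30 min at room temperature.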
HCV inhibitor: blocks hepatitis C virus. Huh7.5.1 HCVcc-Cre infection, luciferase reporter, 44 h. Potency, µM (titrated, usually from 41.8 µM), inactives show top-dose activity change, negative = inhibition, actives largely listed as inhibitors. actives 3.4% (n = 340,000); note: % is set by controls: 0 for no effect and ±100 for the full control effect
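A cell-based infection assay in which seeded cells (1,000 per well) receive test compound after 4 h, are inoculated with HCVcc-Cre at approximately 0.5 moi, and are incubated 44 h before luminescence detection.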
Active calls of the source: *; ? = inconclusive; . = no result given. In the library only some 12% were active in any assay of this set; here they are far more common. Unless noted, calls come from the whole dose curve; as a rule, active = well fitted curve in the direction sought with a large enough effect; inconclusive = small, poorly fitted or top-dose-only effect, or another doubt; inactive = no such curve, though single readings can be large; an effect the other way counts as inactive or inconclusive. Potency is the fitted concentration of half-maximal effect.

SMILES | SARS PLP yeast | Pf growth 96h | Pf growth 48h | NS1 function inh | AMA1-RON2 inh | HCV inhibitor
CNC(=O)CN(c1cc(OCCOC)c(Cl)cc1Cl)S(=O)(=O)c1ccccc1 | 2.1% | ? | 283.3% | . | 3.7% | 4.0%
COc1cc(CCC(=O)Nc2cc(Cl)ccc2N2CCN(C)CC2)cc(OC)c1OC | 8.0% | . | 11.7µM* | -1.2% | -7.4% | ?
Cc1ccc(-c2nc(NCCCO)c3ccccc3n2)cc1 | -0.3% | 33.2% | -2.6% | -14.7% | 14.6% | ?
CCCc1nnc(SCC(=O)O)n1CC | 0.9% | 8.7% | ? | -68.3% | 1.5% | 8.7%
Oc1ccc(/C=N/NC(=S)N2CCOCC2)cc1 | -1.5% | ? | 141.9% | 0.1% | 45.4% | -24.1%
CCN(CC)C(=O)COc1ccc(/C(C)=N/Nc2ncc(Cl)cc2Cl)cc1 | -0.7% | 22.1% | -15.1% | -1.2% | 39.0% | 11.2µM*
O=C(Nc1ccc2oc(-c3ccccc3)nc2c1)c1ccc2c(c1)OCCO2 | -2.5% | 100.7% | 8.4% | -52.1% | -1.1% | 10µM*
CCOC(=O)[C@H]1[C@H]2COc3ccccc3[C@@H]2N2C(=O)CNC(=O)[C@@]12C | 0.6% | 20.9% | -5.7% | . | 23.2% | 39.2%
CCOC(=O)c1ccc(N2C(=O)CC(N3CCC(C#N)(c4ccccc4)CC3)C2=O)cc1 (stereo unspecified) | -18.6% | -4.7% | ? | -53.3% | 4.0% | 11.3%
CCN(CC)S(=O)(=O)c1cccc(NC(=O)c2ccc(-n3nc(C)cc3C)cc2)c1 | 6.7% | ? | ? | -3.9% | 10.3% | 2.51µM*
COc1ccc(N2CCN(c3cc(C(=O)NC4CCCCC4)ncn3)CC2)cc1OC | . | . | . | . | -21.3% | .
COc1ccccc1C1=NN(C(=O)c2ccccc2)C(c2ccc(Br)cc2)C1 (stereo unspecified) | 0.7% | 4.1% | 3.7µM* | -0.9% | -14.1% | -9.6%
O=C(NCCc1ccccc1)C1CCN(S(=O)(=O)c2cccc3nonc23)CC1 | -2.8% | 39.2% | . | -0.2% | 2.6% | 8.9%
CNC(=O)OCc1nc(SC2CCCCO2)n(C)c1COC(=O)NC (stereo unspecified) | . | . | . | . | 22.3% | .
Cn1cc(CN2CC3C[C@@H]4CC2C[C@H](C3)C4)c(-c2ccc3c(c2)OCCO3)n1 | 1.0% | 11.7µM* | -19.5% | 4.5% | -20.8% | 0.7%
Cc1nn(CCC(N)=O)c2nc(-c3cccs3)cc(C(F)(F)F)c12 | -0.4% | ? | 8.6% | 18.2% | 2.8% | 10µM*
Cc1cc(C)c2oc(C(=O)Nc3ccc(S(=O)(=O)N4CCC(C)CC4)cc3)cc(=O)c2c1 | 1.0% | -4.0% | 3.9% | 17.8% | 5.0% | -5.7%
Cc1cc(C)c2cc(CN(CCN3CCCC3)C(=O)Nc3ccc(F)cc3)c(=O)[nH]c2c1 | 9.9% | ? | ? | 11.5% | -3.2% | ?
CCCCNC(=O)Nc1ccc2c(c1)N(C)C(=O)c1ccccc1S2 | 0.8% | 3.29µM* | ? | -4.1% | -2.2% | -16.1%
CCOC(=O)c1c(NC(=O)CSc2nnc(C)c(=O)[nH]2)sc2c1CCCC2 | 2.2% | . | 12.6% | 15.7% | -3.2% | -10.3%
COc1cc2[nH]c(=O)n(CCCC(=O)N3CC=C(c4ccccc4)CC3)c(=O)c2cc1OC | -0.7% | -34.8% | ? | -16.2% | -5.0% | -15.6%
CCN(CC)CC(C)CNC(=O)CN1C(=O)CSc2ccc(S(=O)(=O)N3CCOCC3)cc21 (stereo unspecified) | 8.5% | 13.1µM* | -8.5% | 0.6% | -4.0% | 3.5%
Cc1nn(Cc2ccccc2)c2c1C(c1ccc(Cl)cc1)C(C#N)=C(N)O2 (stereo unspecified) | 11.9% | 1.17µM* | ? | -4.9% | 1.2% | 1.7%
CC(=O)N(c1c(C)n(C)n(-c2ccccc2)c1=O)C1(C(=O)NC2CCCCC2)CCCCC1 | -0.9% | ? | -7.7% | 2.4% | 3.6% | 16.4%
O=c1[nH]c(=S)[nH]c2c1C(c1cccc(C(F)(F)F)c1)OC(CCc1ccccc1)C2 (stereo unspecified) | . | . | . | . | 84.4% | .
O=C(NC(=S)Nc1ccccc1[N+](=O)[O-])c1cncc(Br)c1 | -4.9% | 2.62µM* | 7.5% | -7.3% | 52.1% | -0.8%
Cc1cc(-c2ccc(N=Nc3c(S(=O)(=O)O)cc4cc(S(=O)(=O)O)cc(N)c4c3O)c(C)c2)ccc1N=Nc1c(S(=O)(=O)O)cc2cc(S(=O)(=O)O)cc(N)c2c1O | 1.0% | 9.53µM* | 6.57µM* | . | . | ?
